PubChem BioAssay
Where “and” joins values, the source holds several entries; their conditions need not be identical. Equal values may be shown once. Calls of active or inactive are those of the source.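 Rule for the calls, unless noted: active = compound raises GLP1 secretion from the human gut endocrine cells, with no numeric limit stated; inactive = the rest.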

Experiments:
[1] = liver-stage malaria parasite growth inhibition, primary screen, cell-based, HepG2, luciferase luminescence, HepG2 viability (AID 624349; in the data active = parasite load remaining mostly below about 12%, no sharp cut-off; inactive = mostly above about 10%;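 note: 100% = mean of DMSO negative control wells on the same plate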); conditions: P. berghei liver stage in HepG2, luciferase luminescence, concentration not given here; parasite load remaining: stronger effect = lower value; viability: measured here: HepG2 viability without parasites
[2] = stimulators of nuclear beta-catenin in C2C12, primary screen, imaging, WNT3A-conditioned medium, mouse C2C12, NPC library (AID 1117326; in the data active = nuclear beta-catenin stimulation mostly above about 4.2%, no sharp cut-off; inactive = mostly below about 10%; note: reference of the scale not given here); conditions: stronger effect = higher value
[3] = stimulators of insulin release from INS-1E, primary screen, cell-based, 5 mM glucose, NPC library (AID 1117329;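 active = compound raises insulin release from rat beta cells at 5 mM glucose, no numeric limit stated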; note: reference of the scale not given here); conditions: rat INS-1E insulin secretion, at 10 µM, stronger effect = higher value
[4] = growth inhibition of GSK3B-pretreated HCT116 cells – cell-based, CellTiter-Glo, 0.2 to 20 µM (AID 1117336;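 active = compounds lowering colon cancer cell viability after pretreatment blocking the GSK3B kinase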); conditions: HCT116 viability after GSK3B inhibitor, at 20 µM, stronger effect = higher value
[5] = inhibition of endothelial tube formation, primary screen, imaging, VEGF stimulated, CD31 staining, tube area, NPC library (AID 1117340;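 active = compound that reduces growth-factor-driven endothelial tube area in a mixed cell culture, no cutoff stated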); conditions: VEGF-stimulated ADSC/ECFC co-culture, at 10 µM, stronger effect = higher value
[6] = glucagon-like peptide 1 release enhancers, primary assay, NCI-H716 cell line, NPC library (AID 1117341); conditions: NCI-H716 cells, at 10 µM, stronger effect = higher value; note: reference of the scale not given here
[7] = HCT116 colon cancer cell growth inhibition, primary screen, CellTiter-Glo luminescence, NPC library (AID 1117342;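 active = compounds that lower survival of HCT116 colon cancer cells in the luminescence readout, no numeric limit stated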); conditions: at 20 µM (top of the series)
[8] = CellTiter-Glo luminescent readout of SW480 viability loss, NPC library primary (AID 1117343;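 active = compounds that lower viability of the colon cancer cells in the luminescence readout, with no numeric limit stated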); conditions: CellTiter-Glo luminescence; at 20 µM (top of the series)
[9] = decreased DLD-1 cellular survival, CellTiter-Glo luminescent readout, NPC compound collection, primary HTS (AID 1117346;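 active = compounds that lower survival of DLD-1 colon cancer cells in the luminescence readout, no cutoff given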); conditions: DLD-1 viability, CellTiter-Glo luminescence; at 20 µM (top of the series)
[10] = sensitizers of A549 cells to miR-34 induction, primary screen, imaging, A549 dox-inducible miR-34, nuclei and caspase counts (AID 1347080;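 active = compounds whose cell count with miR-34 switched on is under 0.7 times the count with it off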); conditions: A549 miR-34 inducible, Hoechst nuclei count, 48 h
[11] = survival rescue of mitochondrial mutant cells in low glucose, primary screen, MELAS cybrids, Rieske KO mouse fibroblasts, CellTiter-Glo (AID 1508586;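 active = mean z-score across replicates of 1.96 or higher in either the MELAS or the Rieske mutant cell line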;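 note: z relative to plate mean and SD of compound and empty wells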)
[12] = hESC survival regulators, cell-based (AID 493140; call rule not given here;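 note: cells exposed to compounds for four days before counting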); conditions: human embryonic stem cell survival screen; stronger effect = higher value
[13] = molecular target: NAD(+) hydrolase SARM1 (Homo sapiens) (UniProt Q6SZW1); assay: SARM1 TIR NADase inhibitors, cell lysate, NAD-Glo luminescence (AID 1508614;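 active = compound whose remaining NAD level is above about 45 nM, limit read from the data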;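 note: higher remaining NAD means stronger inhibition of SARM1 NADase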); conditions: SAM-TIR HEK293T lysate NADase, at 1 µM, stronger effect = higher value
[14] = viability rescue of complex I mutant cybrids, primary screen, cell-based, galactose medium, ATP luminescence (AID 1645843;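 active = z-score of at least 1.8 in each of two replicates, scored against plate mean and spread of sample wells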;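 note: positive z means more ATP and so rescue of galactose-driven cybrid death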); conditions: complex I mutant cybrid cells, 72 h, stronger effect = higher value
[15] = stronger effect = lower value, cell number ratio, induced over uninduced
[16] = measured here: relative caspase fold change +Dox/-Dox
[17] = measured here: total cells with miR-34 induction, stronger effect = lower value
[18] = measured here: total cells without miR-34 induction
[19] = MELAS cybrid survival, CellTiter-Glo 48 h, stronger effect = higher value
[20] = Rieske KO mouse fibroblast survival, CellTiter-Glo 72 h

Sequence of NAD(+) hydrolase SARM1 (Homo sapiens) (Q6SZW1 whole entry, looked up): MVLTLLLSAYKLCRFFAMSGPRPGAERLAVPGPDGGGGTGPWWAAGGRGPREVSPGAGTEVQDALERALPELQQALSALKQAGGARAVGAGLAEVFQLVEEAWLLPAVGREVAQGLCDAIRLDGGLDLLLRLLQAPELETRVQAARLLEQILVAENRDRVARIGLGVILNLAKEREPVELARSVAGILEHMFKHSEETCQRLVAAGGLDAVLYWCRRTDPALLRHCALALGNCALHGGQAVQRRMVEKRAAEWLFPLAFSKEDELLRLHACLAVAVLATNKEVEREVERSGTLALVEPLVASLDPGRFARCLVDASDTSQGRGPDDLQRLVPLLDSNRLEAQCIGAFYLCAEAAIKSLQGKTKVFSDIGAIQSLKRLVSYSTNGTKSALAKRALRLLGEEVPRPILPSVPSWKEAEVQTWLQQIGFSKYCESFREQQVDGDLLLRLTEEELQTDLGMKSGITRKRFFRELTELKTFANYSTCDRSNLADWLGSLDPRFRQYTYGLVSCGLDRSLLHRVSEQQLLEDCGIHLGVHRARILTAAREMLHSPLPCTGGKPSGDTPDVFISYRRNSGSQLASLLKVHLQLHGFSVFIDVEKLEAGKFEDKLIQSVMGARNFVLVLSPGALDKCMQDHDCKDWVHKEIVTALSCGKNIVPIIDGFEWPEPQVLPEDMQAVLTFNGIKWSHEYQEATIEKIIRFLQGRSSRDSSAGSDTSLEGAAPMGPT

For `O=C1OC2(c3cc(Br)c(O)cc3Oc3c2cc(Br)c(O)[c]3[Hg])c2ccccc21` (stereo unspecified), the parasite load remaining [1] was 65.8% (inactive), the viability [1] was 84.8% and the nuclear beta-catenin stimulation ([2]; at 10 µM) was 57.5% (active). The nuclear beta-catenin stimulation ([2]; stimulation, at 2 µM) was 3.4%, the insulin secretion stimulation [3] was 7.2% (inactive) and the viability decrease [4] was 77.7% (active). For the same molecule, the tube area decrease [5] was -234% (inactive), the GLP1 secretion stimulation [6] was -1.4% (inactive) and the inhibition of viability [7] was 52.1% (active). The viability decrease (inhibition) [8] was 11.7% (inactive), the viability decrease (inhibition) [9] was 38.2% (inactive) and the fold change [10, 15] was 0.885 (inactive). For the same molecule, the fold change [10, 16] was 1.08, the cell count [10, 17] was 9490 and the cell count [10, 18] was 10700. For the same molecule, the z-score [11, 19] was -0.831 (inactive) and the z-score [11, 20] was 0.0245.

For `Clc1ccc(CCC(Cn2ccnc2)Sc2c(Cl)cccc2Cl)cc1` (stereo unspecified), the survival [12] was 15 (inactive), the parasite load remaining [1] was 5.94% (inactive) and 63.9% (inactive) and the viability [1] was 103% and 82.5%. The nuclear beta-catenin stimulation ([2]; at 10 µM) was 15.6% (inactive), the nuclear beta-catenin stimulation ([2]; stimulation, at 2 µM) was 4.3% and the insulin secretion stimulation [3] was -0.2% (inactive). For the same molecule, the viability decrease [4] was 101% (active), the tube area decrease [5] was 109% (active) and the GLP1 secretion stimulation [6] was 20.8% (active). The inhibition of viability [7] was 101% (active), the viability decrease (inhibition) [8] was 123% (active) and the viability decrease (inhibition) [9] was 103% (active). The fold change ([10]; stronger effect = lower value) was 0.969 (inactive) and 0.821 (inactive) and 0.887 (inactive), the fold change [10, 16] was 0.807 and 1.54 and 0.572 and the cell count [10, 17] was 5090 and 6860 and 7040. For the same molecule, the cell count [10, 18] was 5260 and 8350 and 7940, the z-score [11, 19] was 0.075 (inactive) and -0.442 (inactive) and the z-score [11, 20] was -0.608 and 0.109.

With `COC(C)(C)CCCC(C)C/C=C/C(C)=C/C(=O)OC(C)C` (stereo unspecified) the nuclear beta-catenin stimulation ([2]; at 10 µM) was 2% (inactive), the nuclear beta-catenin stimulation ([2]; stimulation, at 2 µM) was 1% and the insulin secretion stimulation [3] was 1.35% (inactive). For the same molecule, the viability decrease [4] was 30.9% (inactive), the tube area decrease [5] was 2.7% (inactive) and the GLP1 secretion stimulation [6] was 3.9% (inactive). For the same molecule, the inhibition of viability [7] was 42% (inactive), the viability decrease (inhibition) [8] was 9.6% (inactive) and the viability decrease (inhibition) [9] was 17.2% (inactive). For the same molecule, the remaining NAD [13] was 10 nM (inactive).

In the case of `Cc1cccc(Cc2cnc[nH]2)c1C`, the nuclear beta-catenin stimulation ([2]; at 10 µM) is reported as 7.4% (inactive), the nuclear beta-catenin stimulation ([2]; stimulation, at 2 µM) is reported as 8.1% and the insulin secretion stimulation [3] is reported as 0.4% (inactive). For the same molecule, the viability decrease [4] was -41.9% (inactive), the tube area decrease [5] was 15.5% (inactive) and the GLP1 secretion stimulation [6] was 4.1% (inactive). The inhibition of viability [7] was 4.37% (inactive), the viability decrease (inhibition) [8] was -5.1% (inactive) and the viability decrease (inhibition) [9] was -9.9% (inactive). The fold change ([10]; stronger effect = lower value) was 0.969 (inactive), the fold change [10, 16] was 0.529 and the cell count [10, 17] was 7080. The cell count [10, 18] was 7310, the z-score [11, 19] was 0.317 (inactive) and the z-score [11, 20] was -0.228.

With `O=S(=O)(O)c1cc(O)ccc1O` the survival [12] was 4.5 (inactive), the parasite load remaining [1] was 113% (inactive) and the viability [1] was 69.3%. For the same molecule, the nuclear beta-catenin stimulation ([2]; at 10 µM) was 0.1% (inactive), the nuclear beta-catenin stimulation ([2]; stimulation, at 2 µM) was 2.5% and the insulin secretion stimulation [3] was 3.2% (inactive). The viability decrease [4] was -0.4% (inactive), the tube area decrease [5] was 3% (inactive) and the GLP1 secretion stimulation [6] was -3% (inactive). The inhibition of viability [7] was 2.4% (inactive), the viability decrease (inhibition) [8] was 19.4% (inactive) and the viability decrease (inhibition) [9] was 10.6% (inactive). For the same molecule, the fold change ([10]; stronger effect = lower value) was 0.958 (inactive) and 1.35 (inactive), the fold change [10, 16] was 0.623 and 0.929 and the cell count [10, 17] was 8960 and 8580. The cell count [10, 18] was 9360 and 6370, the z-score [11, 19] was -0.259 (inactive) and 0.566 (inactive) and the z-score [11, 20] was -0.197 and 0.515.

For `CCOc1cc(C=O)ccc1O`, the nuclear beta-catenin stimulation ([2]; at 10 µM) was -1.6% (inactive), the nuclear beta-catenin stimulation ([2]; stimulation, at 2 µM) was -0.8% and the insulin secretion stimulation [3] was 0.4% (inactive). The viability decrease [4] was 5.6% (inactive), the tube area decrease [5] was 0.8% (inactive) and the GLP1 secretion stimulation [6] was -3.6% (inactive). For the same molecule, the inhibition of viability [7] was 6% (inactive), the viability decrease (inhibition) [8] was 6.9% (inactive) and the viability decrease (inhibition) [9] was -3% (inactive). The remaining NAD [13] was 10 nM (inactive).

For `CCC(C(N)=O)N1CCCC1=O` (stereo unspecified), the nuclear beta-catenin stimulation ([2]; at 10 µM) was -0.1% (inactive), the nuclear beta-catenin stimulation ([2]; stimulation, at 2 µM) was -0.2% and the insulin secretion stimulation [3] was 1.4% (inactive). The viability decrease [4] was -0.8% (inactive), the tube area decrease [5] was -18.3% (inactive) and the GLP1 secretion stimulation [6] was 0.6% (inactive). For the same molecule, the inhibition of viability [7] was -4.9% (inactive), the viability decrease (inhibition) [8] was -0.6% (inactive) and the viability decrease (inhibition) [9] was -1.1% (inactive). The fold change ([10]; stronger effect = lower value) was 0.925 (inactive) and 0.884 (inactive), the fold change [10, 16] was 1.53 and 10.7 and the cell count [10, 17] was 9780 and 8770. The cell count [10, 18] was 10600 and 9920, the z-score [11, 19] was 2 (active) and the z-score [11, 20] was 0.478. For the same molecule, the z-score [14] was 0.645 (inactive).

For `CCCCCCCCCCCC[N+](C)(C)CCOc1ccccc1`, the nuclear beta-catenin stimulation ([2]; at 10 µM) was 20.4% (inactive), the nuclear beta-catenin stimulation ([2]; stimulation, at 2 µM) was 0.6% and the insulin secretion stimulation [3] was 5.9% (inactive). The viability decrease [4] was 110% (active), the tube area decrease [5] was 111% (active) and the GLP1 secretion stimulation [6] was 67% (active). For the same molecule, the inhibition of viability [7] was 112% (active), the viability decrease (inhibition) [8] was 134% (active) and the viability decrease (inhibition) [9] was 101% (active). For the same molecule, the fold change [10, 15] was 0.988 (inactive), the fold change [10, 16] was 0.958 and the cell count [10, 17] was 6790. For the same molecule, the cell count [10, 18] was 6870, the z-score [11, 19] was -0.488 (inactive) and the z-score [11, 20] was -0.197.

With `NCCC[C@H](N)C(=O)O` the nuclear beta-catenin stimulation ([2]; at 10 µM) was 1.2% (inactive), the nuclear beta-catenin stimulation ([2]; stimulation, at 2 µM) was 1.6% and the insulin secretion stimulation [3] was -2.2% (inactive). The viability decrease [4] was -5.15% (inactive), the tube area decrease [5] was -2.1% (inactive) and the GLP1 secretion stimulation [6] was 1.4% (inactive). The inhibition of viability [7] was -35.4% (inactive), the viability decrease (inhibition) [8] was 98.1% (active) and the viability decrease (inhibition) [9] was 0.35% (inactive). The remaining NAD [13] was 10 nM (inactive).

For `CC=CC1C(C(=O)OCc2c(F)c(F)c(COC)c(F)c2F)C1(C)C` (stereo unspecified), the nuclear beta-catenin stimulation ([2]; at 10 µM) was 2.1% (inactive), the nuclear beta-catenin stimulation ([2]; stimulation, at 2 µM) was -0.3% and the insulin secretion stimulation [3] was 0.95% (inactive). For the same molecule, the GLP1 secretion stimulation [6] was -3.8% (inactive).

In the case of `O=C(NCNC(=O)NC1C(=O)NC(=O)N1CO)NC1C(=O)NC(=O)N1CO` (stereo unspecified), the survival [12] is reported as 33.2 (inactive), the parasite load remaining [1] is reported as 92.1% (inactive) and the viability [1] is reported as 79.2%. For the same molecule, the nuclear beta-catenin stimulation ([2]; at 10 µM) was -1.7% (inactive), the nuclear beta-catenin stimulation ([2]; stimulation, at 2 µM) was 0.2% and the insulin secretion stimulation [3] was 1.2% (inactive). For the same molecule, the viability decrease [4] was -3.4% (inactive), the tube area decrease [5] was -8.4% (inactive) and the GLP1 secretion stimulation [6] was -0.8% (inactive). The inhibition of viability [7] was -1.8% (inactive), the viability decrease (inhibition) [8] was 3.1% (inactive) and the viability decrease (inhibition) [9] was 8.4% (inactive). For the same molecule, the fold change ([10]; stronger effect = lower value) was 0.914 (inactive), the fold change [10, 16] was 0.72 and the cell count [10, 17] was 9340. For the same molecule, the cell count [10, 18] was 10200, the z-score [11, 19] was 0.818 (inactive) and the z-score [11, 20] was 0.0717.
